Test results as given in PubChem BioAssay AID720690 (Broad Institute, 2013).
Measured potencies and affinities stand elsewhere. A number with no mark means an inactive call.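 How the source made its calls: active means every repeat run showing a signal drop whose fitted half-maximal concentration is at most twice the top tested concentration; inconclusive means repeat runs disagree, or flat partial drop, or poor fit; inactive means the rest.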

experiment: HEK293T cytotoxicity, dose response, cytotoxicity control for miR-122 modulator project, cell-based, activator set, cherry-pick (AID 720690); settings: HEK293T viability, CellTiter-Glo luminescence, 48 h; series mostly up to 26 µM; activity change, negative = cytotoxicity: at the top concentration;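 further: 0% = neutral control wells and -100% = MG132 cytotoxic control wells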

SMILES	activity change, negative = cytotoxicity
COc1ccccc1NC(=O)Nc1ccc2c(c1)C(=O)N(C)[C@H]1CC[C@H](CC(=O)Nc3ccc4c(c3)COC4)O[C@@H]1CO2	5.52%
COc1cccc(C(=O)Nc2ccc3c(c2)C(=O)N(C)[C@@H]2CC[C@@H](CC(=O)NCc4ccc(F)cc4)O[C@@H]2CO3)c1	-2.6%
C[C@@H]1CN([C@@H](C)CO)C(=O)c2cccc(NC(=O)Nc3ccc4c(c3)OCO4)c2O[C@@H]1CN(C)Cc1ccc(Oc2ccccc2)cc1	-15.5%
O=C(C1CCCC1)N1C[C@H]2[C@@H](c3ccccc31)[C@H](CO)N2C(=O)Nc1cccc(F)c1	0.05%
COc1cccc(C(=O)Nc2ccc3c(c2)C(=O)N(C)[C@@H]2CC[C@H](CC(=O)NCc4ccc(F)cc4)O[C@@H]2CO3)c1	-25.6%
COc1cc(-c2nnc3sc(C4CCCCC4)nn23)cc(OC)c1OC	-26%
CNC(=O)C[C@@H]1CC[C@@H]2[C@@H](COc3ccc(NC(=O)Nc4ccccc4OC)cc3C(=O)N2C)O1	17.7%
C/C=C/c1ccc([C@H]2[C@@H](CO)N[C@@H]2CN(CC(C)C)C(=O)c2ccccn2)cc1	13.9%
CC(C)CC#Cc1ccc2c(c1)O[C@H](CN(C)C(=O)c1cnccn1)[C@H](C)CN([C@@H](C)CO)S2(=O)=O	2.29%
COc1ccc(CN2CCN(Cc3cccn3-c3ncccn3)CC2CCO)c(C)c1C (configuration not stated)	5.96%
COCC(=O)N(C)C[C@H]1Oc2cc(-c3ccccc3F)ccc2S(=O)(=O)N([C@@H](C)CO)C[C@H]1C	-7.98%
COc1cc(-c2nnc(-c3ccco3)o2)ccc1OCc1ccccc1	-1.14%
C/C=C/c1ccc([C@H]2[C@@H](CO)N(C(C)=O)[C@@H]2CN(C(=O)COC)C(C)C)cc1	2.1%
N#Cc1ccc(C(=O)Nc2ccc(N3CCN(C(=O)c4ccco4)CC3)cc2)c(F)c1	8.37%
COCC(=O)NC[C@H]1[C@@H](c2ccc(C3=CCCC3)cc2)[C@H](CO)N1C(=O)C1CC1	-9.54%
COCC(=O)N(C[C@H]1N[C@@H](CO)[C@@H]1c1ccc(C2=CCCC2)cc1)C(C)C	-19.8%
CN1C(=O)c2cc(NC(=O)Nc3cccc(Cl)c3)ccc2OC[C@H]2O[C@@H](CC(=O)NCCc3ccncc3)CC[C@H]21	2.37% [at 23.5 µM]
O=c1c2cc(N3CCOCC3)ccc2[nH]c(=S)n1CCCN1CCCC1	30.1%
CCC(=O)N1[C@H](CO)[C@H]2c3ccccc3N(C(=O)CC(F)(F)F)C[C@H]21	-6.13% [at 23.5 µM]
CCCCNC(=O)Nc1nnc(-c2ccc(OCC)cc2)o1	7.89%
OC(c1cc(C(F)(F)F)nc2c(Cl)cc(Cl)cc12)C1CCCCN1 (configuration not stated)	-47.8%
CN(C)c1ncnc2c1ncn2C1OC(CO)C(O)C1O (configuration not stated)	-19.5%
COc1ccc(CN2CCOC2=O)cc1OC	-2.26%
CN1C(=O)c2cc(NC(=O)c3cccc(F)c3)ccc2OC[C@H]2O[C@@H](CC(=O)O)CC[C@@H]21	-1.64%
CC(=O)N(C)C[C@H]1Oc2cc(/C=C/c3ccccc3)ccc2S(=O)(=O)N([C@@H](C)CO)C[C@H]1C	-1.21%
CC(=O)Nc1ccc2c(c1)C(=O)N(C)[C@H]1CC[C@@H](CC(=O)NCc3ccc4c(c3)OCO4)O[C@@H]1CO2	-3.39% [at 23.5 µM]
CCNC(=O)Nc1ccc2c(c1)C(=O)N(C)[C@H]1CC[C@H](CC(=O)NCCN3CCCC3)O[C@@H]1CO2	-0.303%
